Results as given in PubChem BioAssay (NCATS).
Activity calls are given as the source filed them. The call rests on the fitted dose curve; in most records, active means well fitted curve in the direction sought with a large enough effect; inconclusive means small, poorly fitted or top-dose-only effect, or another doubt; inactive means no such curve, though single readings can be large; an effect the other way counts as inactive or inconclusive.

test: Cellular Toxicity (caspase-3) SHSY5Y (AID 657); conditions: SH-SY5Y caspase-3 activation, DMSO zero, 10 µM staurosporine = 100%; series mostly up to 91.7 µM
Method in brief: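 Luminescent Caspase-Glo 3/7 read-out, 1 hr room temperature, follows 16 hours of compound treatment of SH-SY5Y cells at 37 °C. Normalization: DMSO basal, 10 uM staurosporine as 100%; AC50 values from Hill-equation concentration-response fits.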

Row | SMILES | outcome
1 | Brc1ccccc1 | inactive
2 | CCOP(=S)(OCC)SCSC(C)(C)C | inactive
3 | C=C(C)C#N | inactive
4 | CCSC(=O)Cl | inactive
5 | Cc1cccc([N+](=O)[O-])c1 | inactive
6 | Nc1c(Cl)c(Cl)nc(C(=O)O)c1Cl | inactive
7 | CC(C)(C)OOC(C)(C)C | inactive
8 | C=C(C)C(=O)OCC1CO1 (stereo not given) | inactive
9 | Cc1ccc([N+](=O)[O-])cc1C | inactive
10 | O=[N+]([O-])c1ccc(Cl)c(Cl)c1 | inactive
11 | C=CC(=C)C | inactive
12 | Cc1ccc2ccccc2c1 | inactive
13 | Nc1ccccc1Cl | inactive
14 | Clc1ccc2ccccc2c1 | inactive
15 | [O-][Br+2]([O-])O | inactive
16 | Clc1nc(Cl)nc(Nc2ccccc2Cl)n1 | inactive
17 | OCC1CO1 (stereo not given) | inactive
18 | C=CCOC(=O)c1ccccc1N | inactive
19 | C=CC(N)=O | inactive
20 | CC(C)(c1ccccc1)c1ccc(O)cc1 | inactive

Row | SMILES | outcome
21 | CCN(CC)c1ccccc1 | inactive
22 | S=C=Nc1cccc2ccccc12 | inactive
23 | N#CCCCl | inactive
24 | O=NN(CCO)CCO | inactive
25 | Cc1ccccc1N | inactive
26 | C=CCOC(C)=O | inactive
27 | CCCC(=O)Cl | inactive
28 | NC(=S)Nc1ccccc1 | inactive
29 | O=C(Cl)/C=C/C(=O)Cl | inactive
30 | C=C(Cl)Cl | inactive
31 | ClCBr | inactive
32 | COc1ccc(C=O)cc1OC | inactive
33 | C=CC(=O)OCC | inactive
34 | c1nc[nH]n1 | inactive
35 | c1ccc2c(c1)CCCC2 | inactive
36 | CCCSC(=O)Cl | inactive
37 | Clc1cccc(C(Cl)(Cl)Cl)n1 | inactive
38 | O=NN(c1ccccc1)c1ccccc1 | inactive
39 | C1CCC2CCCCC2C1 (stereo not given) | inactive
40 | CC(O)CCl (stereo not given) | inactive

test: Cellular Toxicity (caspase-3) BJ (AID 658); conditions: BJ fibroblasts, luminescence, normalized: DMSO 0%, staurosporine 100%; series mostly up to 91.7 µM
Method in brief: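 Caspase-Glo 3/7 luminescence, read 1 hr after reagent at room temperature, in normal BJ fibroblasts exposed 16 hours at 37 °C. AC50 values from Hill-equation concentration-response, scaled between DMSO basal and 10 uM staurosporine as 100%.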

Row | SMILES | outcome
41 | Brc1ccccc1 | inactive
42 | CCOP(=S)(OCC)SCSC(C)(C)C | inactive
43 | C=C(C)C#N | inactive
44 | CCSC(=O)Cl | inactive
45 | Cc1cccc([N+](=O)[O-])c1 | inactive
46 | Nc1c(Cl)c(Cl)nc(C(=O)O)c1Cl | inactive
47 | CC(C)(C)OOC(C)(C)C | inactive
48 | C=C(C)C(=O)OCC1CO1 (stereo not given) | inactive
49 | Cc1ccc([N+](=O)[O-])cc1C | inactive
50 | O=[N+]([O-])c1ccc(Cl)c(Cl)c1 | inactive
51 | C=CC(=C)C | inactive
52 | Cc1ccc2ccccc2c1 | inactive
53 | Nc1ccccc1Cl | inactive
54 | Clc1ccc2ccccc2c1 | inactive
55 | [O-][Br+2]([O-])O | inactive
56 | Clc1nc(Cl)nc(Nc2ccccc2Cl)n1 | inactive
57 | OCC1CO1 (stereo not given) | inactive
58 | C=CCOC(=O)c1ccccc1N | inactive
59 | C=CC(N)=O | inactive
60 | CC(C)(c1ccccc1)c1ccc(O)cc1 | inactive

Row | SMILES | outcome
61 | CCN(CC)c1ccccc1 | inactive
62 | S=C=Nc1cccc2ccccc12 | inactive
63 | N#CCCCl | inactive
64 | O=NN(CCO)CCO | inactive
65 | Cc1ccccc1N | inactive
66 | C=CCOC(C)=O | inactive
67 | CCCC(=O)Cl | inactive
68 | NC(=S)Nc1ccccc1 | inactive
69 | O=C(Cl)/C=C/C(=O)Cl | inactive
70 | C=C(Cl)Cl | inactive
71 | ClCBr | inactive
72 | COc1ccc(C=O)cc1OC | inactive
73 | C=CC(=O)OCC | inactive
74 | c1nc[nH]n1 | inactive
75 | c1ccc2c(c1)CCCC2 | inactive
76 | CCCSC(=O)Cl | inactive
77 | Clc1cccc(C(Cl)(Cl)Cl)n1 | inactive
78 | O=NN(c1ccccc1)c1ccccc1 | inactive
79 | C1CCC2CCCCC2C1 (stereo not given) | inactive
80 | CC(O)CCl (stereo not given) | inactive

test: Cellular Toxicity (caspase-3) MRC-5 (AID 659); conditions: MRC-5 cells, luminescence, normalized: DMSO 0%, 10 µM staurosporine 100%; series mostly up to 91.7 µM
Method in brief: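 Luminescent Caspase-Glo 3/7 read-out (1 h, room temperature) after a 16 h, 37 °C compound exposure of MRC-5 lung fibroblasts at 1500 cells/well. Concentration-response AC50 from Hill equation; 0% DMSO, 100% 10 uM staurosporine.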

Row | SMILES | outcome
81 | Brc1ccccc1 | inactive
82 | CCOP(=S)(OCC)SCSC(C)(C)C | inactive
83 | C=C(C)C#N | inactive
84 | CCSC(=O)Cl | inactive
85 | Cc1cccc([N+](=O)[O-])c1 | inactive
86 | Nc1c(Cl)c(Cl)nc(C(=O)O)c1Cl | inactive
87 | CC(C)(C)OOC(C)(C)C | inactive
88 | C=C(C)C(=O)OCC1CO1 (stereo not given) | inactive
89 | Cc1ccc([N+](=O)[O-])cc1C | inactive
90 | O=[N+]([O-])c1ccc(Cl)c(Cl)c1 | inactive
91 | C=CC(=C)C | inactive
92 | Cc1ccc2ccccc2c1 | inactive
93 | Nc1ccccc1Cl | inactive
94 | Clc1ccc2ccccc2c1 | inactive
95 | [O-][Br+2]([O-])O | inactive
96 | Clc1nc(Cl)nc(Nc2ccccc2Cl)n1 | inactive
97 | OCC1CO1 (stereo not given) | inactive
98 | C=CCOC(=O)c1ccccc1N | inactive
99 | C=CC(N)=O | inactive
100 | CC(C)(c1ccccc1)c1ccc(O)cc1 | inactive

Row | SMILES | outcome
101 | CCN(CC)c1ccccc1 | inactive
102 | S=C=Nc1cccc2ccccc12 | inactive
103 | N#CCCCl | inactive
104 | O=NN(CCO)CCO | inactive
105 | Cc1ccccc1N | inactive
106 | C=CCOC(C)=O | inactive
107 | CCCC(=O)Cl | inactive
108 | NC(=S)Nc1ccccc1 | inactive
109 | O=C(Cl)/C=C/C(=O)Cl | inactive
110 | C=C(Cl)Cl | inactive
111 | ClCBr | inactive
112 | COc1ccc(C=O)cc1OC | inactive
113 | C=CC(=O)OCC | inactive
114 | c1nc[nH]n1 | inactive
115 | c1ccc2c(c1)CCCC2 | inactive
116 | CCCSC(=O)Cl | inactive
117 | Clc1cccc(C(Cl)(Cl)Cl)n1 | inactive
118 | O=NN(c1ccccc1)c1ccccc1 | inactive
119 | C1CCC2CCCCC2C1 (stereo not given) | inactive
120 | CC(O)CCl (stereo not given) | inactive
